A selection: hits, their analogues and other compounds. The true share with any hit is near 19%.
IL1B secr inh – inhibitors of inflammasome signaling (IL-1 beta secretion). activity change, % at 57.5 µM. THP-1 LPS/ATP IL-1B secretion, AlphaLISA, 16 h; stronger effect = lower value. hit rate 4.7% among 360,000; in the data active means activity change below about -50%; inconclusive means mostly about -30% to -49%
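THP-1 cells pretreated 1 hr with compounds (up to 57.5 uM final), then stimulated with LPS (250 ng/mL final) plus ATP (1.25 mM final); secreted IL-1B measured by AlphaLISA after 16 hr, decreased signal indicating inhibition.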
HT1080NT lethal – kills 2HG-producing HT-1080-NT fibrosarcoma cells | hit rate 1.6% among 360,000 | HT-1080-NT fibrosarcoma viability, CellTiter-Glo ATP luminescence, 48 h | Potency, µM (series often up to 46.1 µM), for the others: at the top dose activity, negative = less viability, actives largely listed as cytotoxic;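 further: NT is the 2HG producing partner of a matched IDH1 knockdown line; potency means the concentration at half of the fitted maximal effect; 0% = DMSO-treated cells and -100% = media-only wells without cells; nearly all actives have a fitted effect of over 55% in size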
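Compounds were tested in concentration-response format on HT-1080-NT cells for 48 hours at 37 degrees C. Cell viability came from CellTiter-Glo luminescence; curves were classified by r2, response magnitude and activity.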
uPA generation – inhibitors of cell surface uPA generation; cell surface uPA generation assay, qHTS; Potency, µM (highest dose often 38.3 µM), inactives show at the highest dose activity change, negative = inhibition, hits mostly inhibitors; hit rate 0.31% among 330,000; AID 540303; active means well fitted inhibition curve with a large enough effect; inconclusive means small, poorly fitted or top-dose-only effect; inactive means no such curve, though single readings can be large or run the other way; tested in mouse RAW 264.7 cells; further: potency means the concentration at half of the fitted maximal effect; nearly all actives have a fitted effect of over 55% in size
DT40 TDP1 no CPT – qHTS for Inhibitors of human tyrosyl-DNA phosphodiesterase 1 (TDP1): qHTS in cells in absence of CPT | Potency, µM (titrated, usually from 46.2 µM), without a hit: top-dose activity change, negative = growth inhibition, usual class: inhibitors | AID 686978, 2013 | hit rate 15% among 420,000 | DT40 Tdp1-/- hTDP1 cells, no CPT, ATP luminescence, 48 h; further: potency means the concentration at half of the fitted maximal effect; nearly all actives have a fitted effect of over 55% in size
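Chicken DT40 Tdp1-/- cells stably complemented with human TDP1 were seeded at 400 cells/well with DMSO in place of 20 nM camptothecin. After compound pinning, cells grew at least 48 hr at 37 °C; viability read by CellTiter-Glo luminescence.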
DT40 TDP1 CPT – DT40-hTDP1 cell growth loss with CPT; chicken DT40 Tdp1-/-;hTDP1 cells + 20 nM CPT, ATP luminescence, 48 h; hit rate 12% among 420,000; Potency, µM (top dose mostly 46.2 µM), without a hit: top-dose activity change, negative = growth inhibition, actives largely listed as inhibitors; further: potency means the concentration at half of the fitted maximal effect; nearly all actives have a fitted effect of over 55% in size
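Chicken DT40 Tdp1-/- cells stably complemented with human TDP1 were seeded at 400 cells/well in medium containing 20 nM camptothecin, exposed to pin-transferred compounds, and grown at 37 °C for at least 48 hr. Viability was read as ATP luminescence.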
HT1080 IDH1KD tx – HT-1080 IDH1 knockdown cell toxicity (counter line). HT-1080 IDH1 knockdown viability, ATP luminescence, 48 h. Potency, µM (series often up to 46.1 µM), for inactives: top-dose activity, negative = toxicity, most hits filed as cytotoxic. hit rate 2% among 360,000;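 further: potency means the concentration at half of the fitted maximal effect; 0% = DMSO wells and -100% = cell-free medium wells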
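Cytotoxicity counter-line: IDH1KD HT-1080, 48 h, CellTiter-Glo. Curves classed by r2, magnitude and activity.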
The depositor's hits bear a star; [ ] = another dose, or the depositor's remark. Unless noted, the call rests on the fitted dose curve; in most records, active means well fitted curve in the direction sought with a large enough effect; inconclusive means small, poorly fitted or top-dose-only effect, or another doubt; inactive means no such curve, though single readings can be large; an effect the other way counts as inactive or inconclusive. Unless noted, on the % scale 0 is the no-effect control and ±100 the full control effect.

How did O=C(CSc1nnc2ccc3ccccc3n12)c1ccc(F)cc1 do in these assays?
DT40 TDP1 no CPT: 16µM*; DT40 TDP1 CPT: inconclusive

What do the screens show for `COc1ccc2oc3cc(NCCN(C)C)ccc3c(=O)c2c1`?
HT1080NT lethal: inconclusive; DT40 TDP1 no CPT: 26µM*; DT40 TDP1 CPT: inconclusive; HT1080 IDH1KD tx: inconclusive

Results for Cc1ccc(S(=O)(=O)N[C@@H](Cc2ccccc2)C(=O)N2CCC(C(=O)N[C@@H](CC(C)C)C(=O)O)CC2)cc1 ?
IL1B secr inh: 26; HT1080NT lethal: 6%; uPA generation: 0%; DT40 TDP1 no CPT: 12%; DT40 TDP1 CPT: -5%; HT1080 IDH1KD tx: 21%

How did CCCCN(C(=O)c1ccccc1Cl)C(CC(C)C)c1nc2ccccc2[nH]1 (centres undefined) do in these assays?
IL1B secr inh: 9; HT1080NT lethal: inconclusive; DT40 TDP1 no CPT: inconclusive; DT40 TDP1 CPT: 21µM*; HT1080 IDH1KD tx: inconclusive

How did COc1c(Cl)cccc1-c1cn2ccc(C)cc2n1 do in these assays?
IL1B secr inh: inconclusive; HT1080NT lethal: -13%; uPA generation: -6%; DT40 TDP1 no CPT: inconclusive; DT40 TDP1 CPT: 0%; HT1080 IDH1KD tx: -16%

How did O=C(O)c1c[nH]c2c([N+](=O)[O-])cccc2c1=O do in these assays?
IL1B secr inh: 22; HT1080NT lethal: -6%; uPA generation: 2%; DT40 TDP1 no CPT: 9.2µM*; DT40 TDP1 CPT: inconclusive; HT1080 IDH1KD tx: -17%

Results for Cc1cccc(N2CCN(C(=O)CCc3nc4ccccc4[nH]3)CC2C)c1 (centres undefined) ?
IL1B secr inh: -8; HT1080NT lethal: 0%; uPA generation: -3%; DT40 TDP1 no CPT: inconclusive; DT40 TDP1 CPT: inconclusive; HT1080 IDH1KD tx: 1%

What do the screens show for `O=C(NCc1ccco1)C1CC(=O)N(c2ccc(O)cc2)C1` (centres undefined)?
IL1B secr inh: 15; HT1080NT lethal: 10%; uPA generation: 2%; DT40 TDP1 no CPT: 26µM*; DT40 TDP1 CPT: 21µM*; HT1080 IDH1KD tx: 11%

Results for Cc1c(Cl)cnc(NC(=O)COC(=O)c2cccc(S(=O)(=O)N3c4ccccc4CC3C)c2)c1Cl (centres undefined) ?
IL1B secr inh: 31; HT1080NT lethal: -1%; uPA generation: -4%; DT40 TDP1 no CPT: inconclusive; DT40 TDP1 CPT: inconclusive; HT1080 IDH1KD tx: 8%

Results for COc1ccc(N(CC(=O)N2CCc3ccccc32)S(=O)(=O)c2c(C)nn(C)c2C)cc1 ?
IL1B secr inh: -17; HT1080NT lethal: -2%; uPA generation: -1%; DT40 TDP1 no CPT: inconclusive; DT40 TDP1 CPT: inconclusive; HT1080 IDH1KD tx: -10%

Results for CCc1nn2c(=O)cc(COC(=O)c3ccccc3NC(=O)COc3ccccc3C)nc2s1 ?
DT40 TDP1 no CPT: 5.2µM*; DT40 TDP1 CPT: 4.1µM*

Results for COc1ccc(C(C)(O)c2nc(-c3ccc(S(C)(=O)=O)cc3)cs2)cc1 (centres undefined) ?
IL1B secr inh: -5; HT1080NT lethal: 13%; DT40 TDP1 no CPT: 23µM*; DT40 TDP1 CPT: inconclusive; HT1080 IDH1KD tx: 17%

What do the screens show for `COc1cc(C=O)cc(OC)c1OS(=O)(=O)c1ccc(NC(C)=O)cc1`?
IL1B secr inh: 28; HT1080NT lethal: 5%; DT40 TDP1 no CPT: inconclusive; DT40 TDP1 CPT: inconclusive; HT1080 IDH1KD tx: 5%

What do the screens show for `O=C(c1ccc(-n2c(SCc3cc(F)ccc3F)nc3ccccc3c2=O)cc1)N1CCOCC1`?
IL1B secr inh: 5; HT1080NT lethal: -1%; uPA generation: -4%; DT40 TDP1 no CPT: 26µM*; DT40 TDP1 CPT: 12µM*; HT1080 IDH1KD tx: -4%

What do the screens show for `O=C(Nc1ccccc1)c1ccccc1N=Cc1cccc(O)c1`?
IL1B secr inh: -6; HT1080NT lethal: -11%; uPA generation: -4%; DT40 TDP1 no CPT: inconclusive; DT40 TDP1 CPT: -26%; HT1080 IDH1KD tx: -4%

Results for O=C(N/N=C/c1c(-c2ccccc2)[nH]c2ccccc12)c1cccnc1 ?
IL1B secr inh: inconclusive; HT1080NT lethal: -28%; uPA generation: inconclusive; DT40 TDP1 no CPT: 3.3µM*; DT40 TDP1 CPT: 6.5µM*; HT1080 IDH1KD tx: inconclusive

How did OC(c1ccc2ccccc2c1)c1ncc(-c2ccc(C(F)(F)F)cc2)[nH]1 (centres undefined) do in these assays?
IL1B secr inh: -8; HT1080NT lethal: inconclusive; DT40 TDP1 no CPT: inconclusive; DT40 TDP1 CPT: inconclusive; HT1080 IDH1KD tx: inconclusive

What do the screens show for `CCc1ccccc1N(C)C(=O)c1nn(C)c2c1CSc1ccccc1-2`?
DT40 TDP1 no CPT: 23µM*; DT40 TDP1 CPT: inconclusive

How did CO[C@H]1[C@H](NC(=O)c2cccs2)c2ccccc2C12CCN(Cc1cccn1-c1cccnc1)CC2 do in these assays?
DT40 TDP1 no CPT: -27%; DT40 TDP1 CPT: 11%

How did OCCn1c(-c2ccc(F)cc2)csc1=Nc1ccccc1 do in these assays?
IL1B secr inh: -53*; HT1080NT lethal: -3%; uPA generation: 2%; DT40 TDP1 no CPT: 21µM*; DT40 TDP1 CPT: inconclusive; HT1080 IDH1KD tx: -9%

How did Cc1ccc(C(=O)NC2(C(F)(F)F)NC(=O)N(c3ccc(Cl)cc3)C2=O)cc1 (centres undefined) do in these assays?
IL1B secr inh: -61*; HT1080NT lethal: -18%; uPA generation: -2%; DT40 TDP1 no CPT: -28%; DT40 TDP1 CPT: -25%; HT1080 IDH1KD tx: -25%

What do the screens show for `c1ccc(CN2CCN(c3nc(NCc4ccco4)c4ccccc4n3)CC2)cc1`?
IL1B secr inh: -64*; HT1080NT lethal: -24%; uPA generation: -14%; DT40 TDP1 no CPT: 23µM*; DT40 TDP1 CPT: inconclusive; HT1080 IDH1KD tx: inconclusive

Results for O=C(c1ccco1)N1CCN(C(=O)c2ccc(CS(=O)c3cccc(Cl)c3)o2)CC1 (centres undefined) ?
IL1B secr inh: 24; HT1080NT lethal: -2%; uPA generation: -3%; DT40 TDP1 no CPT: -17%; DT40 TDP1 CPT: -16%; HT1080 IDH1KD tx: 6%

How did Cc1ccccc1N1C(=O)c2cccc([N+](=O)[O-])c2C1=O do in these assays?
IL1B secr inh: inconclusive; HT1080NT lethal: 22%; uPA generation: 1%; DT40 TDP1 no CPT: -23%; DT40 TDP1 CPT: -10%; HT1080 IDH1KD tx: inconclusive

Results for CCCCCCn1cc(CN2CC(N3CCN(CCO)CC3)CS2(=O)=O)nn1 (centres undefined) ?
IL1B secr inh: 13; HT1080NT lethal: 18%; DT40 TDP1 no CPT: -17%; DT40 TDP1 CPT: 2%; HT1080 IDH1KD tx: 26%

What do the screens show for `CCn1nnnc1NCc1ccc(N2CCCC2)cc1`?
IL1B secr inh: 1; HT1080NT lethal: 11%; uPA generation: 9%; DT40 TDP1 no CPT: inconclusive; DT40 TDP1 CPT: inconclusive; HT1080 IDH1KD tx: 5%

What do the screens show for `COCCCNC(=O)c1ccc(Cn2c(=O)c3ccccc3n(Cc3ccccc3C#N)c2=O)cc1`?
IL1B secr inh: 13; HT1080NT lethal: inconclusive; uPA generation: -16%; DT40 TDP1 no CPT: inconclusive; DT40 TDP1 CPT: 16µM*; HT1080 IDH1KD tx: inconclusive

Bioassay records: PubChem BioAssay, National Center for Advancing Translational Sciences (NCATS)
